Test results: the supplement of paper PMC12340641
In all, about 1,000 compounds were measured (“relative growth in counter assay (no AraC = 100%, AraC + DMSO = 0%)”: median about -1.1, highest 2% from about 20 on). The sample as a whole holds a higher share of the highest values than the screen did.

tested on: HEK293FT dCK*-only; assay: relative growth in counter assay (no AraC = 100%, AraC + DMSO = 0%); higher = more growth rescue independent of IKZF1; settings: compound concentration: 5 uM; AraC concentration: 0.3 uM; overnight pretreatment + 4 days AraC
Procedure: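 Growth recovery screen of the molecular-glue-like (Specs) library. HEK293FT cells expressing a dCK*-IKZF1 fusion (primary) or dCK* alone (counter) were pretreated overnight with compound at 5 uM, then given 0.3 uM AraC for 4 days. Hoechst nuclei were counted by imaging. Primary: normalised to pomalidomide (100%) and DMSO (0%), mean of 2 replicates. Counter: normalised to no-AraC (100%) and AraC+DMSO (0%), single replicate.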

SMILES | relative growth in counter assay
O=S(=O)(Nc1ncccn1)c1ccc(-n2cnnn2)cc1 | -1.47%
CC(C)(C)c1ccccc1OCC(=O)Nc1ccc(S(=O)(=O)Nc2ncccn2)cc1 | -1.93%
Cc1csc(Nc2cccc(C3CCCN3CC(N)=O)n2)n1 (stereo not drawn) | 16.8%
Cc1cc(C)nc(SCC(=O)Nc2ccc(S(=O)(=O)Nc3ncccn3)cc2)n1 | 19.9%
Cc1csc(Nc2cccc(CC3CCN(CC(=O)N(C)C)CC3)n2)n1 | 7.9%
CCOc1ccccc1OCC(=O)Nc1ccc(S(=O)(=O)Nc2ncccn2)cc1 | 2.46%
COc1ccc(C(=O)Nc2ccc(S(=O)(=O)Nc3ccccn3)cc2)cc1OC | 2.76%
Cc1csc(Nc2cccc(C3CN(C(=O)CCOc4ccccc4C)CCO3)n2)n1 (stereo not drawn) | 49.2%
Cc1ccnc(NS(=O)(=O)c2ccc(NC(=O)Cc3c(F)cccc3Cl)cc2)n1 | 10%
O=C(CC(c1ccccc1)c1ccccc1)Nc1ccc(S(=O)(=O)Nc2ncccn2)cc1 | -1.59%
O=C(CSc1nnc2c(n1)[nH]c1ccc(Cl)cc12)Nc1ccc(Cl)cc1 | 3.64%
Cc1cnc(Nc2cccc(C3CN(C(=O)C4CCCC(C)C4)CCO3)n2)s1 (stereo not drawn) | -12.6%
Cc1cnc(Nc2cccc(C3CN(C(=O)Cc4ccccc4)CCO3)n2)s1 (stereo not drawn) | -5.45%
O=C(C1CCCCC1)N1CCC(c2cccc(Nc3nccs3)n2)CC1 | -10.8%
CC(=O)Nc1ccc(C(=O)Nc2ccc(S(=O)(=O)Nc3nccc(C)n3)cc2)cc1 | -3.58%
Cc1cccc(N2CC(C(=O)Nc3ccc(S(=O)(=O)Nc4ncccn4)cc3)CC2=O)c1C (stereo not drawn) | 2.21%
CCOCCC(=O)Nc1ccc(S(=O)(=O)Nc2nccc(C)n2)cc1 | -2.85%
O=C(CCCOc1ccccc1)Nc1ccc(S(=O)(=O)Nc2ncccn2)cc1 | 2.79%
Cc1cc(C)nc(NS(=O)(=O)c2ccc(NC(=O)CSc3nc(C)cc(C)n3)cc2)n1 | -6.83%
Cc1ccc(C)c(OCCCC(=O)Nc2ccc(S(=O)(=O)Nc3ncccn3)cc2)c1 | -2.63%
Cc1cc(C)nc(NS(=O)(=O)c2ccc(NC(=O)C(C)Oc3ccccc3F)cc2)n1 (stereo not drawn) | 5.27%
Cc1cnc(Nc2cccc(C3CN(C(=O)c4ccccn4)CCO3)n2)s1 (stereo not drawn) | -7.73%
Cc1cc(C)nc(NS(=O)(=O)c2ccc(NC(=O)CCl)cc2)n1 | 23.6%
CNC(=O)C(c1cccc(Nc2ncc(C)s2)n1)C1CCN(C(=O)c2cccc(Cl)c2F)CC1 (stereo not drawn) | -0.24%
COc1nccnc1NS(=O)(=O)c1ccc(NC(=S)NC(=O)/C=C/c2cccs2)cc1 | 8.21%

SMILES | relative growth in counter assay
NC(=O)CN1CCC(Cc2cccc(Nc3nccs3)n2)CC1 | -23.2%
CC(=O)N1CCC(Cc2cccc(Nc3nccs3)n2)CC1 | -8.99%
Cc1cc(C)c2[nH]c3nc(SCC(=O)Nc4ccc(Cl)cc4)nnc3c2c1 | -17.9%
CCC(Oc1ccccc1)C(=O)Nc1ccc(S(=O)(=O)Nc2ncccn2)cc1 (stereo not drawn) | 27.4%
COc1cccc(C(=O)Nc2ccc(S(=O)(=O)Nc3ncccn3)cc2)c1 | -5%
CC(C)CC(C(=O)Nc1ccc(S(=O)(=O)Nc2ccccn2)cc1)N1C(=O)c2ccccc2C1=O (stereo not drawn) | 0.21%
CC(=O)Oc1cccc(N2C(=O)c3ccc(Oc4ccc(N)cc4)cc3C2=O)c1 | -2.02%
Cc1cnc(Nc2cccc(C3CN(C(=O)COc4cccc(F)c4)CCO3)n2)s1 (stereo not drawn) | -7.34%
CC(=O)N1CCC(Cc2cccc(Nc3nc(C)cs3)n2)CC1 | 24.3%
Cc1cnc(Nc2cccc(C3CN(C(=O)C45CC6CC(CC(C6)C4)C5)CCO3)n2)s1 (stereo not drawn) | -1.75%
O=C(/C=C/c1ccco1)N1CCCC(c2csc(Nc3ccccn3)n2)C1 (stereo not drawn) | 11.1%
O=C(O)CCOCCOCCOCCOCCNc1ccc2c(c1)C(=O)N(C1CCC(=O)NC1=O)C2=O (stereo not drawn) | 9.95%
Cc1csc(Nc2cccc(C3CN(C(=O)COc4c(C)cccc4C)CCO3)n2)n1 (stereo not drawn) | 1.27%
Cc1cnc(Nc2cccc(C3CN(C(=O)CCC4CCCCC4)CCO3)n2)s1 (stereo not drawn) | -1.73%
CC(C)C(=O)N1CCCC1c1csc(Nc2ccccn2)n1 (stereo not drawn) | 6.43%
Cc1ccc(OCC(=O)Nc2ccc(S(=O)(=O)Nc3cc(C)nc(C)n3)cc2)c(C)c1 | -2.7%
CCN1CC(C(=O)N2CCC(c3cccc(Nc4ncc(C)s4)n3)CC2)CC1=O (stereo not drawn) | -1.29%
Cc1cnc(Nc2cccc(C3CN(C(=O)C4CC4c4ccc(Cl)cc4)CCO3)n2)s1 (stereo not drawn) | 28.7%
O=S(=O)(Cc1ccccc1)Nc1ccc(S(=O)(=O)Nc2ncccn2)cc1 | 5.8%
Cc1cnc(Nc2cccc(C3CN(C(=O)C4(c5ccccc5)CC4)CCO3)n2)s1 (stereo not drawn) | -7.66%
Cc1cnc(Nc2cccc(C3CCN(C(=O)C4CCC4)CC3)n2)s1 | -21%
Cc1ccc(S(=O)(=O)Nc2ccc(S(=O)(=O)Nc3nccc(C)n3)cc2)cc1 | -5.66%
COc1cc2c(cc1CCC(=O)N1CCCC1c1cccc(Nc3nccs3)n1)CCC2 (stereo not drawn) | -3.49%
Cc1ccn(CCC(=O)N2CCOC(c3cccc(Nc4ncc(C)s4)n3)C2)n1 (stereo not drawn) | -1.16%
CC(Oc1ccccc1)C(=O)Nc1ccc(S(=O)(=O)Nc2ncccn2)cc1 (stereo not drawn) | 0.06%

SMILES | relative growth in counter assay
COc1ccccc1OCC(=O)Nc1ccc(S(=O)(=O)Nc2nc(C)cc(C)n2)cc1 | -7.04%
Cn1nccc1/C=C/C(=O)N1CCCC1c1csc(Nc2ccccn2)n1 (stereo not drawn) | -0.93%
Cc1csc(Nc2cccc(C3CN(C(=O)CCC4CCCC4)CCO3)n2)n1 (stereo not drawn) | 32.3%
Cc1cnc(Nc2cccc(C3CN(C(=O)C4CCCO4)CCO3)n2)s1 (stereo not drawn) | -14.9%
Cc1cnc(Nc2cccc(C3CN(C(=O)C4CCCC4)CCO3)n2)s1 (stereo not drawn) | -17%
O=C(/C=C/c1ccccc1)N1CCCC(c2csc(Nc3ccccn3)n2)C1 (stereo not drawn) | 34.8%
Cn1nccc1/C=C/C(=O)N1CCCC(c2csc(Nc3ccccn3)n2)C1 (stereo not drawn) | 29%
Cc1cc(C)nc(NS(=O)(=O)c2ccc(Nc3nc(-c4ccc(Cl)cc4)cs3)cc2)n1 | -7.62%
COc1ccc(-c2csc(Nc3ccc(S(=O)(=O)Nc4nc(C)cc(C)n4)cc3)n2)cc1 | -6.81%
Cc1cnc(Nc2cccc(C3CN(C(=O)COc4ccccc4)CCO3)n2)s1 (stereo not drawn) | -9.61%
COc1cc(NS(=O)(=O)c2ccc(NCc3ccccc3O)cc2)nc(OC)n1 | -0.72%
CC(=O)N1CCCC(c2csc(Nc3ccccn3)n2)C1 (stereo not drawn) | 0.33%
CCOC(=O)c1nc[nH]c1C(=O)N1CCOC(c2cccc(Nc3ncc(C)s3)n2)C1 (stereo not drawn) | -2.22%
CCCCc1cnc(Nc2cccc(C3CCN(C(=O)C4(C)CCCN4C(=O)OC(C)(C)C)CC3)n2)s1 (stereo not drawn) | 5.27%
COC(=O)C(c1cccc(Nc2ncc(C)s2)n1)C1CCN(C(=O)C2(NC(=O)OC(C)(C)C)CCCCC2)CC1 (stereo not drawn) | 9.03%
CCC(Oc1ccccc1)C(=O)Nc1ccc(S(=O)(=O)Nc2nc(C)cc(C)n2)cc1 (stereo not drawn) | -3.58%
COCC(=O)N1CCCC1c1cccc(Nc2ncc(C)s2)n1 (stereo not drawn) | 0.29%
O=C(O)CCOCCOCCOCCNc1cc2c(cc1F)C(=O)N(C1CCC(=O)NC1=O)C2=O (stereo not drawn) | 0.94%
O=C(C1CCCCC1)N1CCOC(c2cccc(Nc3ncc(Cc4ccc(F)cc4)s3)n2)C1 (stereo not drawn) | -1.26%
O=C1CCC(N2C(=O)c3cc(F)c(N4CCN(CCC5CCNCC5)CC4)cc3C2=O)C(=O)N1 (stereo not drawn) | 1.21%
O=C(Nc1ccc(S(=O)(=O)Nc2ccccn2)cc1)c1ccco1 | 4.23%
CCCc1cnc(Nc2cccc(C3CCN(C(=O)C(C)(C)NC(=O)COC)CC3)n2)s1 | -2.68%
Cc1cc(NS(=O)(=O)c2ccc(NC(=O)c3ccccc3)cc2)nc(C)n1 | 0.4%
CCCc1cnc(Nc2cccc(C3CCN(C(=O)C4CCCCN4CC(=O)O)CC3)n2)s1 (stereo not drawn) | -19.3%
CC(C)(C)c1ccccc1OCC(=O)Nc1ccc(S(=O)(=O)Nc2ccccn2)cc1 | 4.41%

SMILES | relative growth in counter assay
O=C(Nc1ccc(S(=O)(=O)Nc2ncccn2)cc1)c1ccccc1Br | -0.83%
Cc1cnc(Nc2cccc(C3CCN(C(=O)C4CCC(=O)N4)CC3)n2)s1 (stereo not drawn) | -24.6%
O=C(COc1ccc(F)cc1)N1CCC(c2cccc(Nc3nccs3)n2)CC1 | 6.47%
O=C(CO)N1CCC(c2cccc(Nc3ncc(-c4ccccc4)s3)n2)CC1 | -21.4%
COc1cc(NS(=O)(=O)c2ccc(NC(=O)c3ccc([N+](=O)[O-])cc3)cc2)nc(OC)n1 | 4.43%
Cc1cc(C)nc(NS(=O)(=O)c2ccc(NS(=O)(=O)/C=C/c3ccccc3)cc2)n1 | 5.62%
O=C(Nc1ccc(S(=O)(=O)Nc2ncccn2)cc1)c1ccc(Br)cc1 | 1.1%
Cc1cnc(Nc2cccc(C3CCN(C(=O)CCc4nc5ccccc5[nH]4)CC3)n2)s1 | -4.59%
Cc1cc(NS(=O)(=O)c2ccc(NC(=O)C3COc4ccccc4O3)cc2)nc(C)n1 (stereo not drawn) | -10.4%
Cc1ccc(C(C)(C)C(=O)N2CCCC2c2cccc(Nc3ncc(C)s3)n2)cc1 (stereo not drawn) | -21%
CC(C)(C)C(=O)N1CCC(Cc2ccc(Nc3ncc(-c4ccc(F)cc4)s3)nc2)CC1 | 12.2%
Cc1noc(CCC(=O)N2CCOC(c3cccc(Nc4nc(C)c(C)s4)n3)C2)n1 (stereo not drawn) | 5.54%
CCCC(=O)Nc1ccc(S(=O)(=O)Nc2cc(OC)nc(OC)n2)cc1 | -1.4%
Cc1ccnc(NS(=O)(=O)c2ccc(NC(=O)c3ccc(-c4ccccc4)cc3)cc2)n1 | 0.76%
COC(C)(C)C(=O)N1CCOC(c2cccc(Nc3ncc(C)s3)n2)C1 (stereo not drawn) | -13%
Cc1csc(Nc2cccc(C3CN(C(=O)Cn4nc(C)ccc4=O)CCO3)n2)n1 (stereo not drawn) | -2.02%
Cc1cnc(Nc2cccc(C3CCN(C(=O)C4C5C=CC(C5)C4C(=O)NCCO)CC3)n2)s1 (stereo not drawn) | -24.7%
CCCC(=O)Nc1ccc(S(=O)(=O)Nc2nc(C)cc(C)n2)cc1 | -9.14%
Cc1ccc(Oc2cccc(N3C(=O)c4ccc(Oc5ccc(N)cc5)cc4C3=O)c2)cc1C | -3.99%
CC(=O)Nc1ccc(S(=O)(=O)Nc2nc(C)cc(C)n2)cc1 | -0.14%
O=C1CCCN1CCOCC(=O)N1CCOC(c2cccc(Nc3nccs3)n2)C1 (stereo not drawn) | -1.14%
Cc1cnc(Nc2cccc(CC3CCN(C(=O)C4CCCCC4)CC3)n2)s1 | -6.51%
Cc1cnc(Nc2cccc(C3CN(C(=O)CCOc4cccc(F)c4)CCO3)n2)s1 (stereo not drawn) | 19.7%
